Source: PubChem BioAssay (NCI)
Compounds without any hit were thinned out: in the full panel of roughly 79,000, 15% have a hit. The source made the active and inactive calls. Rule as the data show it: active = growth inhibition above about 70%; inactive = the rest. *1 amine or outer side, *2 acyl side, *3 side chain or, on linkers, in order; H or OH if unused. Where a SMILES comes first, the peptide text is derived from it. Bridges are numbered along the chain shown (N, C = ends). Roman numbers before positions name the chains, in order. [ ]: non-standard residue; d: D form. Actinocin(9to1) = Cc1c2oc3c(C)ccc(C(=O)[*:1])c3nc-2c(C(=O)[*:2])c(N)c1=O; X13 = O=C1CC(C(=O)[*:2])N([*:1])C1; NMeV = CN[CH](C(=O)O)C(C)C; Sar = CNCC(=O)O

Tests used:
[1] = NCI Yeast Anticancer Drug Screen. Data for the rad50 strain (AID 155);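 also: 0% = growth of vehicle-only cultures of the same strain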; details: S. cerevisiae rad50 strain growth inhibition; at 50.0 µM; hits give high values
Method in brief: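 DNA repair mutant yeast, compound exposure, growth read-out; inhibition is taken relative to vehicle.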

[2] = NCI Yeast Anticancer Drug Screen. Data for the mec2-1 strain (AID 157); details: S. cerevisiae mec2-1 strain, at 50.0 µM, hits give high values
Method in brief: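 Strain: mec2-1 (DNA repair/cell cycle alteration). Compound exposure, then growth measured; inhibition expressed relative to vehicle.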

[3] = NCI Yeast Anticancer Drug Screen. Data for the sgs1 mgt1 strain (AID 161);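 also: 0% = growth of cultures given vehicle only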; details: S. cerevisiae sgs1 mgt1 strain, at 50.0 µM, hits give high values
Method in brief: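 Test agents were incubated with a DNA-repair-mutant yeast strain. Growth was then read and compared against vehicle-treated controls.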

[4] = NCI Yeast Anticancer Drug Screen. Data for the cln2 rad14 strain (AID 165);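 also: 0% = growth equal to vehicle treated cultures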; details: S. cerevisiae cln2 rad14 strain, at 50.0 µM, hits give high values
Method in brief: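 Compounds are applied to the cln2 rad14 yeast strain, and growth is then compared with that of vehicle-treated cultures to give inhibition.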

[5] = NCI Yeast Anticancer Drug Screen. Data for the bub3 strain (AID 167); details: S. cerevisiae bub3 mutant strain, at 50.0 µM, hits give high values
Method in brief: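 In this screen, a yeast mutant lacking normal mitotic checkpoint function is challenged with compound. Relative growth versus vehicle gives the inhibition value.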

[6] = NCI Yeast Anticancer Drug Screen. Data for the mlh1 rad18 strain (AID 175); details: S. cerevisiae mlh1 rad18 strain growth inhibition; at 50.0 µM; hits give high values
Method in brief: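 Read-out is yeast growth inhibition, calculated against vehicle-only controls. The compound was applied to a strain engineered with DNA damage repair alterations.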

Measured: growth inhibition

NC(N)=NC(=S)Nc1ccc(Cl)cc1
inactive: [1] 21.6% | [2] 1.6% | [3] 7.55% | [4] -4% | [5] -15.7% | [6] 31.1%

CC1=CC2C3C(=O)OC(=O)C3C1C(Cc1ccccc1)N2C (stereo not given)
inactive: [1] 14.5% | [2] -1.85% | [3] 10.6% | [4] 12.9% | [5] -6.55% | [6] 21.5%

C1CCC(C2CCCC[N-]2)[N-]C1.C1CCC(C2CCCC[N-]2)[N-]C1.O=C(O)C(=O)O.[Ru+4] (stereo not given)
inactive: [1] 31.8% | [2] 9.4% | [3] 16.2% | [4] 11.8% | [5] -3.25% | [6] 7.9%

CCOC(=O)C1(C(=O)OCC)CCCN1C(=O)[C@H](CNC(=O)OC(C)(C)C)NC(=O)OCc1ccccc1
inactive: [1] 32.1% | [2] 12.8% | [3] -10.9% | [4] -0.45% | [5] -30.1% | [6] -79.8%

CCOC(=O)c1sc(SC)nc1NC(=O)c1ccc([N+](=O)[O-])cc1
inactive: [1] -13.4% | [2] -8.55% | [3] -53% | [4] -1.3% | [5] -20.5% | [6] -3.85%

O=C1OC(=O)c2ccccc21
inactive: [1] 5.25% | [2] -15.2% | [3] -11.4% | [4] -24.8% | [5] -2.2% | [6] 0.05%

Cc1ccc(/C(C#N)=C/c2ccccc2)cc1
inactive: [1] 32.8% | [2] 26.4% | [3] 21% | [4] 19.6% | [5] 18.8% | [6] 9.65%

CC(=O)N1CCC23C(=O)CC4C(=CCOC5CC(=O)N(c6ccccc62)C3C54)C1 (stereo not given)
inactive: [1] -19.1% | [2] -23.9% | [3] -4.5% | [4] 8.9% | [5] 3.55% | [6] -4.8%

SCCNCc1ccccn1
inactive: [1] -22.1% | [2] -36.1% | [3] -17.4% | [4] 14.3% | [5] -37.4% | [6] -3.65%

CC1CCC(C(C)C)C(OC(=O)N/N=C/N(C)C)C1 (stereo not given)
inactive: [1] 1.65% | [2] 17.2% | [3] 4.4% | [4] 20% | [5] -0.95% | [6] 25.1%

N#CCCCO
inactive: [1] -1.25% | [2] 11.6% | [3] 7.45% | [4] -4.55% | [5] 0.3% | [6] -11.8%

Cc1c2oc3c(C)ccc(C(=O)NC4C(=O)NC(C(C)C)C(=O)N5CC(=O)CC5C(=O)N(C)CC(=O)N(C)C(C(C)C)C(=O)OC4C)c3nc-2c(C(=O)NC2C(=O)NC(C(C)C)C(=O)N3CC(=O)CC3C(=O)N(C)CC(=O)N(C)C(C(C)C)C(=O)OC2C)c(N)c1=O (stereo not given) (I: TV[X13][Sar][NMeV] / II: TV[X13][Sar][NMeV]; ester I:1-I:C, II:1-II:C; linker I:N-II:N via Actinocin(9to1); configuration not given here)
inactive: [1] -22.6% | [2] -1.65% | [3] -3.1% | [4] 52.4% | [5] -3.25% | [6] -42.8%

COc1nc(NC2OC(CO)C(O)C(O)C2O)c(C=O)c(=O)n1C (stereo not given)
inactive: [1] 2.45% | [2] -6.55% | [3] -16.1% | [4] 9.9% | [5] -7.3% | [6] -7.4%

COc1ccc(OC)c(NCc2ccccc2)c1
inactive: [1] -8.6% | [2] -2.5% | [3] -13.9% | [4] -88.5% | [5] -0.4% | [6] 3.65%

OC1c2ccccc2C(O)c2c1ccc1c2CN(Cc2ccccc2)CC1 (stereo not given)
inactive: [1] 5.05% | [2] 8.25% | [3] 1.95% | [4] 15.1% | [5] 1.3% | [6] 33.2%

Cc1cc(S(=O)(=O)/N=C(/NN)Nc2ccc(Cl)cc2)c(S)cc1Cl
inactive: [1] 22.6% | [2] 8.15% | [3] 19.9% | [4] 3.8% | [5] 27.5% | [6] 29.9%

CC[N+](C)(CC)CCOC(=O)C(C1=CCCCC1)C1(O)CCCCC1 (stereo not given)
inactive: [1] 3.05% | [2] -15.8% | [3] -27.5% | [4] -48.9% | [5] 2.5% | [6] -16.6%

CC(=O)Nc1cc(Cl)ccc1C
inactive: [1] 39.7% | [2] 29.9% | [3] 26.3% | [4] 16.1% | [5] 5.95% | [6] 24.1%

CCOC(=O)C(CCC#N)(NC(C)=O)C(=O)OCC
inactive: [1] 1.4% | [2] -2.35% | [3] 7.4% | [4] -25.3% | [5] 1.7% | [6] -20.9%

Cc1ccc(N=Cc2cc(Cl)cc(Cl)c2OC(=O)c2ccccc2)cc1C
active: [1] 81.8% | [2] 91.7% | [3] 91% | [4] 90.2% | [5] 96.5% | [6] 93.3%

CCCCCn1[nH]nc(C(=O)OC)c1=O (tested in a mixture with another compound)
inactive: [1] 18.8% | [2] 17.1% | [3] 23.1% | [4] 27.5% | [5] 30.5% | [6] 34.4%

CC(NNC(=S)N1CC2CCC(CC2)C1)c1cccc[n+]1[O-] (stereo not given)
active: [1] 93.1% | [3] 92.5% | [4] 84.7%
inactive: [2] 37.4% | [5] 48.8% | [6] 59.6%

CC(C)C1CCC2(C)C(CCC3C4(C)CCCC32OC4=O)C1 (stereo not given)
inactive: [1] -17.7% | [2] -13.6% | [3] -4.8% | [4] -27.2% | [5] -0.15% | [6] 23.7%

CCN(CC)CCCCCCCNc1nccc2ccccc12
inactive: [1] 31.1% | [2] -2.4% | [3] -8.4% | [4] -23.3% | [5] 12.8% | [6] 35.4%

CO/N=C(\C(=O)N(C)n1cnnc1)c1csc(NC(c2ccccc2)(c2ccccc2)c2ccccc2)n1
inactive: [1] 21.7% | [2] 13.2% | [3] 11.8% | [4] 25.1% | [5] 18.8% | [6] 28%

CC(CC(=O)Nc1ccc(NC(=O)CC(C)N=NC(N)=S)cc1)N=NC(N)=S (stereo not given)
inactive: [1] 30.6% | [2] 3.95% | [3] -5.35% | [4] -27.2% | [5] 1.75% | [6] 14%

CN(C)c1ccc(/C=C2\N=C(c3ccc([N+](=O)[O-])cc3)OC2=O)cc1
inactive: [1] 1.35% | [2] -6.75% | [3] 17.1% | [4] 6.95% | [5] 14.9% | [6] 7.55%

CC(C)(C#N)OC(=O)c1cc([N+](=O)[O-])cc([N+](=O)[O-])c1
inactive: [1] 8.55% | [2] 4.45% | [3] 13.1% | [4] -14.9% | [5] -9.55% | [6] -2.1%

Clc1ccc(N=Nc2ccccn2)cc1
inactive: [1] 18.1% | [2] 2% | [3] -11.1% | [4] -65% | [5] -7.6% | [6] -12.2%

O=C(NN1C(=O)C(Cl)C1c1ccc([N+](=O)[O-])cc1)c1ccccc1O (stereo not given)
inactive: [1] -16.2% | [2] -19.2% | [3] -35.7% | [4] -6.45% | [5] -26% | [6] -20.1%

C/C=C/C1OCC(C)(C)CO1
inactive: [1] -0.8% | [2] 22.9% | [3] -12.9% | [4] -46.8% | [5] -24.7% | [6] -1.5%

CCCCCCCCCCCCCCCCOc1ccc(/C=N/Nc2ccccc2)cc1OC
inactive: [1] -20.1% | [2] -22.2% | [3] -25.9% | [4] 0.95% | [5] -32% | [6] -13.6%

C[n+]1ccccc1C(O)C(O)c1cccc[n+]1C (stereo not given)
inactive: [1] 6.05% | [2] 1.65% | [3] 8.85% | [4] 23.4% | [5] -8.45% | [6] 9.6%

CC(=O)c1ccccc1C(C)c1ccc(C)c2ccccc12 (stereo not given)
inactive: [1] -1.65% | [2] 12.4% | [3] 6.75% | [4] -11.8% | [5] 2.95% | [6] 2.3%

Cc1nc(C(N)=S)sc1C(=O)CC(=O)C(=O)Nc1cccc(Cl)c1C
inactive: [1] 1.2% | [2] -2.4% | [3] -10.2% | [4] -6.65% | [5] -0.4% | [6] -53.4%

CCOC(=O)c1c[nH]c2nc(N)ccc2c1=O
inactive: [1] -3.75% | [2] -0.2% | [3] 9.9% | [4] -16.4% | [5] -0.7% | [6] -5.4%

CCOP(=O)(OCC)C([O][Sb]([O]CC(C)Cl)[O]CC(C)Cl)c1ccc(OC)cc1 (stereo not given)
inactive: [1] -41.9% | [2] -4.85% | [3] -10.9% | [4] -2.45% | [5] 2.05% | [6] -18.6%

c1ccc(Nc2nnc(Nc3ccccc3)s2)cc1
inactive: [1] -6.15% | [2] 21.6% | [3] 53% | [4] -21.2% | [5] 3.9% | [6] -21.1%

COc1ccc2c(cnc3c4cc(OC)c(OC)cc4ccc23)c1
inactive: [1] 15.2% | [2] -0.85% | [3] 4.05% | [4] -4.9% | [5] 24.9% | [6] 3.6%

Cc1ccc(S(=O)(=O)N/N=C/c2ccsc2)cc1
inactive: [1] 20.6% | [2] 13.3% | [3] 27.9% | [4] 18.8% | [5] 23% | [6] 33%
